Structures are written as SMILES. Records with an inconclusive call do not appear. Active and inactive are the calls of the source. The rule behind the calls is not given here.

A short description of this test: E. coli strain growth, wild-type against H38 humanized mutant – H38 mutant GFP vs wild-type RFP, cherry-pick, dose response (AID 977627). The note with it: activity: measured here: wild-type RFP strain growth, at 50 µM, stronger effect = lower value.

For the compound `O=C(COC(=O)c1cccc(O)c1)Nc1ccc(Cl)cc1C(=O)c1ccccc1`, the activity was -8.13% and the outcome is “inactive”.

The values are drawn from PubChem BioAssay AID977627 (Broad Institute, 2014).
